Results reported in PubChem BioAssay (NCATS).
Results filed as inconclusive are left out. Entries that show only a call come without a potency. Calls of active or inactive are those of the source. Unless noted, calls come from the whole dose curve; as a rule, active = well fitted curve in the direction sought with a large enough effect; inconclusive = small, poorly fitted or top-dose-only effect, or another doubt; inactive = no such curve, though single readings can be large; an effect the other way counts as inactive or inconclusive.

What was measured:
[1] = target: Voltage-gated inwardly rectifying potassium channel KCNH2 (Homo sapiens) (UniProt Q12809); assay: qHTS Assay for Small Molecule Inhibitors of the Human hERG Channel Activity (AID 588834); settings: U2OS BacMam hERG, FluxOR thallium flux fluorescence; series mostly up to 46.1 µM;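 note: top concentration of the series differs between compounds; lower thallium flux fluorescence means stronger hERG block; nearly all actives have a fitted effect of over 50% in size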
Voltage-gated inwardly rectifying potassium channel KCNH2 (Homo sapiens), sequence (Q12809 whole entry, looked up): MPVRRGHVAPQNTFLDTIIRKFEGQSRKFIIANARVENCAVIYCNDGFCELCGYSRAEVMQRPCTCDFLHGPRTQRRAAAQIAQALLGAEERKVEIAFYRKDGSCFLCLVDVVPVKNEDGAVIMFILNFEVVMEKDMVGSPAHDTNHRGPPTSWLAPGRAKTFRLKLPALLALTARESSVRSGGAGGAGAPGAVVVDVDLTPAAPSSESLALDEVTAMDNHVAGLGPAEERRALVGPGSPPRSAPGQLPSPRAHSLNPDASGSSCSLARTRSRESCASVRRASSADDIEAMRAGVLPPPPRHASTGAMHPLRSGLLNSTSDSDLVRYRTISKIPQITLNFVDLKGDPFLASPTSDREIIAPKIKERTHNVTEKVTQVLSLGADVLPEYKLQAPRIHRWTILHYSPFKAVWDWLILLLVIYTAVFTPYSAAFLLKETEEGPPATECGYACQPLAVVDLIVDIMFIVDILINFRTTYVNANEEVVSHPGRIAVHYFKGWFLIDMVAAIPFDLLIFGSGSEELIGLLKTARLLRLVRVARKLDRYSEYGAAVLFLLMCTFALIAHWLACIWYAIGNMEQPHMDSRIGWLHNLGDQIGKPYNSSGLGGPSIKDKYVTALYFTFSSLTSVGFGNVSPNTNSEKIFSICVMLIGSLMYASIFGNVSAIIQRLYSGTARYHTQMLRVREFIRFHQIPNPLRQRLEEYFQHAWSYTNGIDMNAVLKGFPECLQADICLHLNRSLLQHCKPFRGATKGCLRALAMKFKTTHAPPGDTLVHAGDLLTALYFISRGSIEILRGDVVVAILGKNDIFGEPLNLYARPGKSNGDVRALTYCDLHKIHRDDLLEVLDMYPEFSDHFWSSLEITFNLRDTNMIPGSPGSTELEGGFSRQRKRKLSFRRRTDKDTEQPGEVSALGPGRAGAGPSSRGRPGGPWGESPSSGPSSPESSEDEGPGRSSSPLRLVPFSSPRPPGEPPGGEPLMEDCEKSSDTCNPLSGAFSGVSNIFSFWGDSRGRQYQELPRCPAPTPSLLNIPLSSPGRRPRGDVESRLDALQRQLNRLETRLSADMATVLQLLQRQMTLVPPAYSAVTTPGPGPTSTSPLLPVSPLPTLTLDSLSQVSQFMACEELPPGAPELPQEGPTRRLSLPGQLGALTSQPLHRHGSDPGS
Summary of the method: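 U2OS cells BacMam-transduced with hERG, 2000 cells/well, compound ~10 min at 37 °C before stimulation buffer. FluxOR thallium flux fluorescence read kinetically on FDSS; decrease indicates block; AC50 from Hill fits.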

[2] = target: Luciferin 4-monooxygenase (Photinus pyralis) (UniProt P08659); assay: Biochemical firefly luciferase enzyme assay for NPC (AID 624030);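 note: purified P. pyralis luciferase at 10 nM with luciferin and ATP substrate; nearly all actives have a fitted effect of over 70% in size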; settings: purified P. pyralis luciferase, luminescence, 5 min; series mostly up to 58.6 µM
Luciferin 4-monooxygenase (Photinus pyralis), sequence (P08659 whole entry, looked up): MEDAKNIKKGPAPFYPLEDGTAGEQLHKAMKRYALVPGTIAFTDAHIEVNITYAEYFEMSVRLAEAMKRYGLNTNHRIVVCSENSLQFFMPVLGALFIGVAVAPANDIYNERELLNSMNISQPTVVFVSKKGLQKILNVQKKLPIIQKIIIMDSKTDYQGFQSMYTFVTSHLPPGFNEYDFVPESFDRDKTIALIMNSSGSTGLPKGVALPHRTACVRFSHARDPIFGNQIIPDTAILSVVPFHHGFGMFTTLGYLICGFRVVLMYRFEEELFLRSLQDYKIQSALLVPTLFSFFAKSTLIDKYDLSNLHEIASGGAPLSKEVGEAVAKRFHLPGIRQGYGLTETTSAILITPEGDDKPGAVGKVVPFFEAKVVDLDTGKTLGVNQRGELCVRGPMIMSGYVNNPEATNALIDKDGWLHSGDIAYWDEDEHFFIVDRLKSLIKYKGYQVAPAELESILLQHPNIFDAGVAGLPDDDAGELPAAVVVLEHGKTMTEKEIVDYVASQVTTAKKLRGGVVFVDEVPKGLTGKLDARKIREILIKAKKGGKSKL
Summary of the method: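 Direct inhibition of firefly luciferase enzyme (10 nM final, 50 mM Tris Acetate) assessed by luminescence within 5 minutes. Percent activity scaled between DMSO and PTC124 positive control, with concentration-effect curves classified by fit quality and response.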

[3] = target: Glutaminase kidney isoform, mitochondrial (Homo sapiens) (UniProt O94925); assay: qHTS for Inhibitors of Glutaminase (GLS): LOPAC Validation (AID 624146); settings: glutaminase enzyme activity inhibition; series mostly up to 46.1 µM;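 note: glutamate product detected by oxidase and peroxidase coupled Amplex red fluorescence gain; nearly all actives have a fitted effect of over 60% in size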
Glutaminase kidney isoform, mitochondrial (Homo sapiens), sequence (O94925 whole entry, looked up, canonical isoform): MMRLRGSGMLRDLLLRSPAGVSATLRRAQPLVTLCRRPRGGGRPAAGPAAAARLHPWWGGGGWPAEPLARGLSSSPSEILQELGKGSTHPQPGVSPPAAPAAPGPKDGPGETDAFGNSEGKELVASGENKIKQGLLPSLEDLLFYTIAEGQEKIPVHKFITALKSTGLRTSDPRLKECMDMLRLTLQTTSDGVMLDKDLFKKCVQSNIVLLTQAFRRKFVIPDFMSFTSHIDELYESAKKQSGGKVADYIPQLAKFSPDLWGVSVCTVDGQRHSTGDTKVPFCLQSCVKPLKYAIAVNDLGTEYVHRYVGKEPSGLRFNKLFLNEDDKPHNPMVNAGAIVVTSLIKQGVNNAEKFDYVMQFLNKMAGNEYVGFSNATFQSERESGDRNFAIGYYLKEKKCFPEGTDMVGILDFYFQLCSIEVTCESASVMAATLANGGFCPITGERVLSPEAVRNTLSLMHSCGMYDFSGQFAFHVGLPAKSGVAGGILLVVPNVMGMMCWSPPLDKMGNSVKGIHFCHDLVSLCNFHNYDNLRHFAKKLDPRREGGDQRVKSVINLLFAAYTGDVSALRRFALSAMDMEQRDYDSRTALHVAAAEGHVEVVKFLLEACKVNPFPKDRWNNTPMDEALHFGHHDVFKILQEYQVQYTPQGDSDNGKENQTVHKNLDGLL
Summary of the method: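 Enzyme dispensed in phosphate buffer (45 mM, pH 8.2, 0.02% Tween-20), compounds pinned in, then 1 mM L-glutamine solution and the glutamate oxidase–HRP–Amplex Red mix added; fluorescence read immediately and again after 30 min at room temperature.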

[4] = qHTS of Trypanosoma Brucei Inhibitors: LOPAC Validation (AID 624147); settings: purified enzyme assay, luminescence, 45 min; series mostly up to 57.5 µM
Summary of the method: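 Luminescence from Kinase-Glo Plus, added after a 45-minute room-temperature reaction, served as the end-point read-out. The enzyme and substrate were preincubated with compound before ADP (130 uM final) initiated turnover. Concentration-effect curves came from normalized qHTS data.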

[5] = target: Glucagon-like peptide 1 receptor (Homo sapiens) (UniProt P43220); assay: qHTS of GLP-1 Receptor Agonists: LOPAC Validation (AID 624148); settings: GLP-1R agonist cell assay; series mostly up to 46.1 µM;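 note: luminescence from a luciferase reporter switched on by cAMP; higher luminescence signal means agonism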
Glucagon-like peptide 1 receptor (Homo sapiens), sequence (P43220 whole entry, looked up): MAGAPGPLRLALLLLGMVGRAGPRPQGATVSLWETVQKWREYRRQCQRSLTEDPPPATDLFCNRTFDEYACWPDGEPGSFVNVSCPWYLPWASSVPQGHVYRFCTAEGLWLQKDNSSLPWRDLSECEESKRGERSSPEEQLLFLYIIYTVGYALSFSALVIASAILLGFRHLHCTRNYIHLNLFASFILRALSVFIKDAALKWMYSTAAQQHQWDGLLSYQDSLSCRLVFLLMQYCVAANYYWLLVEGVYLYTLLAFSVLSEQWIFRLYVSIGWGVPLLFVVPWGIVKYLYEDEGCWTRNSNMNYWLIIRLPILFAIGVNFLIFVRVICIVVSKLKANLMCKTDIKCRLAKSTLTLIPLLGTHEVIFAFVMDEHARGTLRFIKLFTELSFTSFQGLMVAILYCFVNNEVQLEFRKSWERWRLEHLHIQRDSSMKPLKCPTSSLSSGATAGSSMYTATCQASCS
Summary of the method: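 Agonism scored as increased luciferase luminescence driven by cAMP in HEK293 clones carrying GLP-1R. Cells settled 12 hours, received compound for 4-6 hr at 37 deg C, 5% CO2, and were read after 12 min detection reagent at RT.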

[6] = qHTS of Nrf2 Activators: LOPAC Validation (AID 624149); settings: Nrf2/ARE reporter cell assay; series mostly up to 46.1 µM
Summary of the method: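 AREc32_Fluc cells, 1000/well in OPTI-MEM with 5% FBS, grown overnight, then exposed to compounds for 24 hr at 37 deg C, 5% CO2. ARE-driven firefly luciferase read by Steady-Glo luminescence after 30 min at RT.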

[7] = S16 Schwann cell viability assay (CellTiter-Glo assay) (AID 624031); settings: S16 rat Schwann cells viability, 24 h; series mostly up to 57.5 µM;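 note: cellular ATP luminescence as a viability measure; nearly all actives have a fitted effect of over 70% in size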
Summary of the method: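 Untransfected S16 rat Schwann cells; compound 24 h, 37 °C/5% CO2; CellTiter-Glo ATP luminescence. % activity vs no-cell wells and DMSO controls (0%); concentration-effect curves classed by r2, response magnitude, activity.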

[8] = S16 Schwann cell PMP22 intronic element beta-lactamase assay (AID 624044; calls by dose curve; note: nearly all actives have a fitted effect of over 15% in size); settings: S16 rat Schwann cells, PMP22 element beta-lactamase FRET, 24 h; series mostly up to 38.3 µM
Summary of the method: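 Rat S16 Schwann cells with beta-Lac driven by a PMP22 intronic element, compound-treated 24 h at 37 °C. LiveBLAzer FRET B/G read: 460 nm normalized to potassium clavulanate vs DMSO; 535 nm FRET as viability; concentration-effect curves classified.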

Structure (SMILES)	Potency [1]	Potency [2]	outcome [3]	outcome [4]	outcome [5]	outcome [6]	Potency [7]	outcome [8]
C1COC(NC(C2CC2)C2CC2)=N1	inactive	inactive	inactive	inactive	inactive	inactive		
c1ccc([C@H]2CN3CCSC3=N2)cc1	inactive		inactive	inactive	inactive	inactive		
O=C(Nc1nc2ccccc2n1CCN1CCOCC1)c1cccc([N+](=O)[O-])c1			inactive	inactive	inactive	inactive		
OC(CCN1CCCCC1)(c1ccccc1)C1CC2C=CC1C2 (stereo not given)		inactive	inactive	inactive	inactive	inactive		
CCOC(=O)N1CCC(=C2c3ccc(Cl)cc3CCc3cccnc32)CC1		inactive		inactive	inactive	inactive	inactive	inactive
O=C(O)COCCN1CCN(C(c2ccccc2)c2ccc(Cl)cc2)CC1 (stereo not given)			inactive	inactive	inactive	inactive		
CCC(C)N(C)C(=O)c1cc2ccccc2c(-c2ccccc2Cl)n1 (stereo not given)	inactive		inactive	inactive	inactive	inactive		
CCn1cc(C(=O)O)c(=O)c2cc(F)c(N3CCNC(C)C3)c(F)c21 (stereo not given)			inactive	inactive	inactive	inactive		
